# Screens: PubChem, National Center for Advancing Translational Sciences (NCATS)
# FBPA coupling cs – coupling enzyme interference in Giardia aldolase counter-screen; activity change, negative = inhibition, % at 58.2 µM, hits read low; coupling enzyme system counterscreen, AmpLite Red fluorescence; hit rate 0.67% among 290,000; AID 2472; in the data active = activity change below about -30%
#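 Coupling enzymes only (glyceraldehyde-3-phosphate) + compound, at 57.5 uM final, 10 min RT; add substrate/coupling/AmpLite Red mix, 20 min RT; fluorescence ex 525/em 598 nm. Actives flag coupling-system interference.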
# G9a block – G9a (human) methyltransferase inhibition | G9a H3K9 monomethylation, AlphaScreen, 2 h | Potency, µM (top dose mostly 102 µM), hits mostly inhibitors | hit rate 8.8% among 350,000 | AID 504332; note: nearly all actives have a fitted effect of over 75% in size
# Target sequence (Q96KQ7 913-1193 limits assumed): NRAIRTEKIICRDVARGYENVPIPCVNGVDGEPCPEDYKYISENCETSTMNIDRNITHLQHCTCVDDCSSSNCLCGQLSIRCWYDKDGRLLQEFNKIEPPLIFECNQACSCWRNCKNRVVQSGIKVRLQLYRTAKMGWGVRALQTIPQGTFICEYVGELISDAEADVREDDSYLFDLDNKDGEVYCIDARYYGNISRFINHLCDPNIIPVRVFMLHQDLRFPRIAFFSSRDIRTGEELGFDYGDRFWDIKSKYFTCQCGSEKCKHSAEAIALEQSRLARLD
#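 AlphaScreen read-out: biotin-H3K9 peptide (500 nM) methylation by 20 nM enzyme with 20 uM SAM, 2 h at room temperature after 15 min compound preincubation; anti-monomethyl H3K9 antibody plus donor/acceptor beads, 10 min dark.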
# Tau fluor cs – counter-screen for tau fibril formation inhibitors. tau K18 P301L Alexa594 fluorescence, heparin fibrillization. Potency, µM (doses to about 57.7 µM). hit rate 0.93% among 280,000. AID 1463; note: nearly all actives have a fitted effect of over 55% in size
#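 Human K18 P301L tau (15 uM unlabeled plus 0.24 uM Alexa 594-labeled, final) in 100 mM sodium acetate pH 7 was mixed with compound and 20 uM heparin and incubated 6 hr at 37 C.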
# Tau ThT inhib – tau fibrillization inhibition (ThT binding) | Potency, µM (highest dose often 57.4 µM), actives largely listed as inhibitors | recombinant tau K18 P301L (four-repeat tau fragment), heparin-induced fibrillization, ThT fluorescence | hit rate 2.1% among 270,000; note: nearly all actives have a fitted effect of over 55% in size
# Target sequence (P10636 561-689 P618L limits assumed): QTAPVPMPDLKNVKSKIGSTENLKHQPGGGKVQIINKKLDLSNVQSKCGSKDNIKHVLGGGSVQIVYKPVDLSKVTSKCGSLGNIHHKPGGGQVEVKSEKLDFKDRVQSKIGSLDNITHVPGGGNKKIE
#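 Aggregation was driven by heparin (20 uM final) acting on recombinant tau […] bearing P301L in 100 mM sodium acetate pH 7; fibrils were detected with Thioflavin T.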
# Tau fibril FP – blocks human tau fibril formation measured by polarization | K18 P301L tau heparin fibrillization, Alexa594 FP, 6 h | Potency, µM (highest dose often 57.7 µM), hits mostly inhibitors | hit rate 0.39% among 280,000; note: nearly all actives have a fitted effect of over 55% in size
#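 Steps: dispense K18 P301L tau (15 uM plus 0.24 uM Alexa 594 tracer, final) in pH 7 sodium acetate; add compound; add heparin (20 uM final); incubate 6 hr, 37 C; add ThT (30 uM final); after 1 hr ambient, read FP.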
# Sfp inh – Sfp phosphopantetheinyl transferase inhibition | Q9F4F7 | Biochemical Sfp PPTase activity, qHTS | Potency, µM, actives largely listed as inhibitors | hit rate 3.5% among 310,000;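 note: the enzyme is Sfp with the accession as filed and its product quenches rhodamine fluorescence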
#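 With Hepes-Na pH 7.6 buffer containing 10 mM MgCl2, Sfp (15 nM) modified BHQ-2-YbbR (12.5 uM) using rhodamine-CoA (5 uM). Two reads 30 minutes apart at 525/598 nm yielded each well's rate.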
# A number is an active result; – = inactive; ? = inconclusive; · = no result given; [ ] = dose if it differs, or a comment. A selection: hits, their analogues and other compounds. The true share with any hit is near 11%. Unless noted, calls come from the whole dose curve; as a rule, active = well fitted curve in the direction sought with a large enough effect; inconclusive = small, poorly fitted or top-dose-only effect, or another doubt; inactive = no such curve, though single readings can be large; an effect the other way counts as inactive or inconclusive.
SMILES,FBPA coupling cs,G9a block,Tau fluor cs,Tau ThT inhib,Tau fibril FP,Sfp inh
NC(=O)CC(NC(=O)c1cccc(Br)c1)c1ccc(N2CCN(c3ccccn3)CC2)c([N+](=O)[O-])c1 (centres undefined),–,50µM,·,·,·,–
Cc1ccccc1C(=O)N(Cc1sccc1C)C1CCS(=O)(=O)C1 (centres undefined),·,–,–,–,–,·
COc1ccc(NC(=O)C2CCN(Cc3cnn(-c4ccccc4)c3-n3cccc3)CC2)cc1OC,–,–,–,–,–,–
CCc1ccccc1NC(=O)CN1CCN(C(=O)CN2C(=O)NC3(CCCC3)C2=O)CC1,·,–[2.33 µM],·,·,·,·
CN1Cc2c(N3CCOCC3)nc3sc(C(=O)c4ccccc4)c(N)c3c2CC1(C)C,–,50µM,?,?,–,–
CSc1ccc(CN(C)C(=O)c2cc3ccccc3o2)cc1,–,–,·,·,·,–
COc1ccc(/C=C/C(=O)OC(C)CN2CCCCC2)cc1 (centres undefined),–,20µM,·,·,·,–
COc1ccc(C2=Nn3c(nnc3-c3ccc(OC)c(OC)c3)SC2)cc1,–,·,·,·,·,–
CC(=O)NC(C)C(=O)OCC(=O)Nc1ccc(Br)cc1 (centres undefined),–,–,–,?,–,–
Cc1onc(C(=O)Nc2sc3c(c2C(N)=O)CCCC3)c1[N+](=O)[O-],–,·,–,·,–,25.1µM
CCN1CCN(C(=O)NC(c2ccc(C)c(F)c2)C(Cl)Cl)CC1 (centres undefined),–,?,–,–,–,–
CCCCc1cc(=O)oc2c(C)c(OCc3nn[nH]n3)ccc12,–,50µM,–,–,–,–
Cc1ccc(Cl)c2sc(NC(=O)CS(=O)(=O)c3ccc(Cl)cc3)nc12,·,–,?,–,11µM,·
Cc1ccccc1C(OCC(O)CN1CCC(C(N)=O)CC1)c1ccccc1 (centres undefined),–,–,·,·,·,–
Cc1ccc(C)c(CSc2cn(CC(=O)N3CCCC3)c3ccccc23)c1,·,–,–,?,–,·
Cn1cccc1C(=O)OCC(=O)c1cc2ccccc2o1,–,45µM,–,?,–,–
O=[N+]([O-])c1c(NCCO)cc(N2CCCCC2)c2nonc12,–,–,–,?,–,–
CC(C)=CCC/C(C)=C/CO/N=C1/C[C@@H](O)[C@@H](O)[C@@H]2[C@@H]3C(=O)N(Cc4ccc5c(c4)OCO5)C(=O)[C@H]3CC[C@@H]12,–,·,–[11.6 µM],–[11.5 µM],–[11.6 µM],–
CCc1nnc(N/N=C/c2c(F)cccc2Cl)n1N,–,45µM,·,·,·,–
COc1ccc(C(=O)CN2C(=O)N(c3cc(C)cc(C)c3)S(=O)(=O)c3ccccc32)cc1,·,–,–,–,?,·
COc1cn(CC(=O)Nc2cc(C)ccc2C)c(CN2CCCCC2)cc1=O,·,–,–,–,–,·
CCOCCCNC(=O)C(=O)Nc1c2c(nn1-c1ccccc1)CSC2,·,–,–,–,–,·
Cc1ncoc1C(=O)N1CCCC(C(=O)c2ccc(C(F)(F)F)cc2)C1 (centres undefined),–,25µM,–[2.34 µM],?,–,–
CCOc1ccc(S(=O)(=O)Nc2ccc(O)c(Sc3ncn[nH]3)c2)cc1,–,22.4µM,–,–,–,–
CCOc1cc(/C=N/n2cnnc2)cc(Br)c1O,–,?,–,–,–,–
SMILES,FBPA coupling cs,G9a block,Tau fluor cs,Tau ThT inhib,Tau fibril FP,Sfp inh
Cc1oc(-c2ccc3c(c2)OCCO3)cc1C(=O)NC(CCC(=O)O)C(=O)O (centres undefined),–,?,–,–,–,18µM
CCOC(=O)c1c(Nc2ccc(C)cc2)nnc(-c2ccccc2)c1-c1ccccc1,·,2.2µM,–,?,–,·
CCOC(=O)C(CC)Sc1ccc2nnc(CCNS(=O)(=O)c3ccc(C)cc3)n2n1 (centres undefined),·,–,–,–,–,·
Cc1[nH]nc2c1C(c1ccc(O)cc1)C1=C(CC(C)(C)CC1=O)N2 (centres undefined),–,–,–,–,–,–
CCCCC(=O)Nc1ccc2nc(SCC(=O)N3CCc4ccccc43)sc2c1,·,–,–,–,–,·
Cc1ccc(NC(=O)c2ccc(Cl)c(S(=O)(=O)N3CCCCCC3)c2)nc1,·,–,·,·,·,·
CN(CCc1ccccn1)C(=O)CCC1CCCN(C(=O)c2ccsc2)C1 (centres undefined),–,·,–,–,–,–
COc1ccc(/C=C2\SC(=O)NC2=S)cc1OC,–,6.3µM,–,8.9µM,?,25µM
Cc1ccc(C)c(N2CCN(S(=O)(=O)c3ccc(C(=O)N(C)C)s3)CC2)c1,·,–[12.7 µM],–,–,–,·
CCOc1ccc(N(CC(=O)NC2CCCCCC2)S(=O)(=O)c2ccccc2)cc1,·,–,·,·,·,–
COc1ccc(CN2CCNC(=O)C2CC(=O)NC2CCCC2)cc1OC (centres undefined),·,71µM,·,·,·,–
CC(=O)Nc1ccc(S(=O)(=O)N(C)CC(=O)OCC(=O)N(C)c2ccccc2)cc1,·,–,·,·,·,–
O=C(CSc1nncc2ccccc12)Nc1ccc(C(=O)O)cc1,·,·,·,·,·,50µM
COc1ccccc1C(OC(=O)c1cccs1)C(=O)NCc1ccco1 (centres undefined),–,44.7µM,–,?,?,50.1µM
CCCCCn1c(=O)c(C(=O)c2ccccc2)nc2ccccc21,–,–,–,–,–,–
CC(=O)Nc1ccc(NC(=O)CS(=O)(=O)c2cn(CC(=O)N3CCCC3)c3ccccc23)cc1,·,40µM,·,·,·,–
COC(=O)C1=C[C@@H](C(=O)OC)C2C3=C(C(=O)[C@@]2(C)NC(=O)c2ccccc2)[C@H](C)n2c(=O)n(-c4ccccc4)c(=O)n2[C@@H]3C1 (some centres undefined),–,·,·,·,·,–
CCOC(=O)C1CCCN(CCC(=O)Nc2cc(C)cc(C)c2)C1 (centres undefined),–,–,–,–,–,–
COc1ccc(-c2nc(SC(C)C(=O)Nc3ccc(NC(C)=O)cc3)n[nH]2)cc1 (centres undefined),·,–[0.501 µM],·,·,·,·
O=C(O)/C(=C\c1ccco1)NC(=O)c1cccc2ccccc12,–,·,–,–,–,79µM
COc1cc(OC)cc(C(=O)NCC(=O)OCC(=O)c2ccc3c(c2)-c2ccccc2C3)c1,–,35µM,–,?,–,–
COc1ccc2oc(=O)c(C(=O)OCc3ccccc3)cc2c1,–,28µM,·,·,·,50µM
CN(C)c1ccc(CNC(=O)CN2CCSc3ccc(S(=O)(=O)N(C)C)cc32)cc1,·,7.9µM,–,–,–,·
Cc1sc(NC(=S)Nc2ccc(F)cc2)c(C(N)=O)c1C,–,28µM,?,?,–,20µM
COc1ccc(NC(=O)c2ccc(=O)oc2)cc1,–,50µM,–,–,–,–
COc1cccc(/C=N/n2c(C3CCCCC3)n[nH]c2=S)c1O,–,2.51µM,·,·,·,79.4µM
COc1ccc(/C(C)=N/OCC(=O)Nc2nc3ccccc3s2)cc1OC,–,50.1µM,?,?,–,?
